# Measured values taken from the supplement of paper PMC8975748.
# Where a name gives a salt, the structure may show the parent alone.
# Test system: Saccharomyces cerevisiae BY4741 SeMeCo community
# Assay: z-score of subpopulation abundance vs DMSO median, subpopulation auxotrophic for LUM; higher = larger share of this subpopulation than in DMSO controls
# Conditions: 10 µM; 24 h; SM minimal medium; subpopulation (auxotrophy): LUM
# Outline: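 Cells of a Saccharomyces cerevisiae BY4741 community, carrying four plasmids that each restored one auxotrophy and encoded a distinct fluorescent protein, were pre-grown overnight to OD600 1.0 and diluted to 0.3. A 70 µl volume was added to 384-well plates acoustically predosed with library drugs (10 µM final) and grown 24 h in minimal SM medium. After paraformaldehyde fixation, automated confocal microscopy was used, with single-auxotroph fluorescent strains for thresholds and autofluorescence correction. The abundance of each subpopulation was scored as a z-score against the vehicle-well median.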
row,SMILES,z-score of subpopulation abundance
1,C=C[C@]1(C)C[C@@H](OC(=O)CSC(C)(C)CNC(=O)[C@H](N)C(C)C)[C@]2(C)[C@H](C)CC[C@]3(CCC(=O)[C@H]32)[C@@H](C)[C@@H]1O [Valnemulin HCl],0.67
2,C[N+]1(C)CCC(=C(c2ccccc2)c2ccccc2)CC1 [Diphemanil Methylsulfate],0.41
3,CC[C@H]1OC(=O)[C@H](C)[C@@H](O[C@H]2C[C@@](C)(OC)[C@@H](O)[C@H](C)O2)[C@H](C)[C@@H](O[C@@H]2O[C@H](C)C[C@H](N(C)C)[C@H]2O)[C@](C)(O)C[C@@H](C)/C(=N\OCOCCOC)[C@H](C)[C@@H](O)[C@]1(C)O [Roxithromycin],0.55
4,CC(C(=O)O)c1cccc(C(=O)c2ccccc2)c1 (configuration not stated) [Ketoprofen],1.22
5,C#C[C@]1(O)CC[C@H]2[C@@H]3CCC4=Cc5oncc5C[C@]4(C)[C@H]3CC[C@@]21C [Danazol],0.22
6,Cc1c(OCC(F)(F)F)ccnc1C[S+]([O-])c1nc2ccccc2[nH]1 (configuration not stated) [Lansoprazole],1.02
7,CC(C(O)c1ccc(O)cc1)N1CCC(Cc2ccccc2)CC1 (configuration not stated) [Ifenprodil Tartrate],-0.99
8,Cc1ncc([N+](=O)[O-])n1C [Dimetridazole],-1.1
9,CC(=O)OCC[N+](C)(C)C [Acetylcholine iodide],-1.27
10,CC(=O)N1CCN(c2ccc(OCC3COC(Cn4ccnc4)(c4ccc(Cl)cc4Cl)O3)cc2)CC1 (configuration not stated) [Ketoconazole],-0.27
11,CN1C2CCCC1CC(NC(=O)c1nn(C)c3ccccc13)C2 (configuration not stated) [Granisetron HCl],0.06
12,NC(=O)OCC(COC(N)=O)c1ccccc1 [Felbamate],-0.77
13,CCCN(CCC)CCc1cccc2c1CC(=O)N2 [Ropinirole HCl],1.74
14,CC(=O)NO [Acetohydroxamic acid],1.04
15,COc1ccc2c3c1O[C@H]1C[C@@H](O)C=C[C@@]31CCN(C)C2 [Galanthamine HBr],-0.14
16,CCN(CC)CC#CCOC(=O)C(O)(c1ccccc1)C1CCCCC1 (configuration not stated) [Oxybutynin chloride],-0.46

row,SMILES,z-score of subpopulation abundance
1,Cc1ccc(-c2cc(C(F)(F)F)nn2-c2ccc(S(N)(=O)=O)cc2)cc1 [Celecoxib],-0.48
2,Cc1cccc(N(C)C(=S)Oc2ccc3ccccc3c2)c1 [Tolnaftate],-0.11
3,CC(C)Cc1ccc(C(C)C(=O)O)cc1 (configuration not stated) [Ibuprofen Lysine],-2.47
4,O=C(Nc1cc(Cl)cc(Cl)c1O)c1c(O)c(Cl)cc(Cl)c1Cl [Oxyclozanide],-0.27
5,CN1CCN(CC(=O)N2c3ccccc3C(=O)Nc3cccnc32)CC1 [Pirenzepine dihydrochloride],-1.37
6,O=C(O)CCc1nc(-c2ccccc2)c(-c2ccccc2)o1 [Oxaprozin],-1.68
7,CC[C@H]1OC(=O)[C@H](C)[C@@H](O[C@H]2C[C@@](C)(OC)[C@@H](O)[C@H](C)O2)[C@H](C)[C@@H](O[C@@H]2O[C@H](C)C[C@H](N(C)C)[C@H]2O)[C@](C)(O)C[C@@H](C)C(=O)[C@H](C)[C@H]2OC(=O)O[C@@]21C [Erythromycin Cyclocarbonate],0.8
8,CN1CCC(=C2c3ccccc3C=Cc3ccccc32)CC1 [Cyproheptadine hydrochloride],-0.73
9,CC(Cc1ccc(O)c(O)c1)C(C)Cc1ccc(O)c(O)c1 (configuration not stated) [Nordihydroguaiaretic acid (NDGA)],0.39
10,CCOc1cc(N)c(Cl)cc1C(=O)NCC1CN(Cc2ccc(F)cc2)CCO1 (configuration not stated) [Mosapride],-0.04
11,C/C(=C\C(=O)OCCCCCCCCC(=O)O)C[C@@H]1OC[C@H](C[C@@H]2O[C@H]2[C@@H](C)[C@H](C)O)[C@@H](O)[C@H]1O [Mupirocin calcium],0.39
12,Cc1cc(C)nc(NS(=O)(=O)c2ccc(N)cc2)n1 [Sulfamethazine Sodium Salt],-0.01
13,CCN(CC)CCNC(=O)c1cc(Cl)c(N)cc1OC [Metoclopramide],1.17
14,O=C1[C@H]2CCCC[C@H]2C(=O)N1CCCCN1CCN(c2nsc3ccccc23)CC1 [Perospirone hydrochloride],0.12
15,CC1=C(C(=O)OCCN(Cc2ccccc2)c2ccccc2)C(c2cccc([N+](=O)[O-])c2)C(P2(=O)OCC(C)(C)CO2)=C(C)N1 (configuration not stated) [Efonidipine],2.5
16,CS(=O)(=O)c1ccc([C@@H](O)[C@@H](CF)NC(=O)C(Cl)Cl)cc1 [Florfenicol],-0.3
